About 83,000 compounds went through this panel and 20% of them were active in at least one assay; those are over-represented in the sample as a whole.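 Testing used 96-well plates and a 48-hour single-concentration exposure. Example: -40 means 40% of the starting cells died.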 Activity calls are given as the source filed them. Rule for the calls: active = growth percent below 10; inactive = the rest.
Key:
Assay in all cases: NCI-60 one-dose screen, 48 h (100 = growth as untreated, 0 = no growth, -100 = all killed)
Conditions in all cases: 10 µM unless noted
[1] = test system: DU-145 prostate
[2] = test system: K-562 leukemia
[3] = test system: MALME-3M melanoma
[4] = test system: MDA-MB-231 breast
[5] = test system: RXF 393 renal
[6] = test system: SF-268 CNS
[7] = test system: SF-295 CNS
[8] = test system: SF-539 CNS
[9] = test system: UACC-257 melanoma
[10] = test system: M14 melanoma

Measured: growth

COC(=O)/C=C/c1cccc2c1C(=O)NC(C)(c1cc3cc4ccccc4cc3oc1=O)N2 (stereo not given)
inactive: [1] 46.1% | [2] 46.7% | [3] 19.6% | [4] 28.5% | [6] 42.8% | [7] 75.3% | [8] 44.7% | [9] 77.8% | [10] 55.9%
active: [5] -0.792%

CCCCCCCCc1ccc(C(=O)Nc2cccc(P(=O)(O)O)c2)cc1
inactive: [1] 107% | [2] 97.6% | [3] 106% | [4] 116% | [5] 129% | [6] 107% | [7] 96.5% | [8] 97.4% | [9] 97.1% | [10] 96.2%

COc1ccc(/C=C/c2nc3ccccc3c(=O)n2CC(=O)Nc2ccc(OC)cc2)cc1
active: [8] -18.5%
inactive: [1] 77.2% | [2] 95.3% | [3] 73.7% | [4] 27.3% | [5] 70.5% | [6] 71.4% | [7] 74.6% | [9] 103% | [10] 90.3%

COc1ccc(-c2ccnc(SCc3cc4cc(OC)ccc4[nH]c3=O)n2)cc1
inactive: [1] 43.7% | [3] 36.7% | [4] 22.7% | [6] 36.6% | [7] 17.5% | [8] 20.5% | [9] 38% | [10] 19.8%
active: [2] 4.74% | [5] 7.02%

O=C(/C=C/Nc1ccc(Cl)cc1)c1ccc2c(c1)Nc1ccccc1S2
active: [8] 8%
inactive: [1] 33.5% | [2] 49.2% | [3] 50.7% | [4] 26.8% | [5] 14.5% | [6] 42.3% | [7] 23.4% | [9] 74.5% | [10] 49.5%

Cc1ccc(C(SCCNCc2cc(N(C)C)ccn2)(c2ccccc2)c2ccccc2)cc1
active: [1] -8% | [2] -42.7% | [3] -94.4% | [4] -56.9% | [5] -47.3% | [6] -2.09% | [7] -96.1% | [8] -99.1% | [9] -65.4% | [10] -84.3%

Cc1sc(C(NC(=O)OCCn2c([N+](=O)[O-])cnc2C)C(F)(F)Cl)nc1-c1ccc(OC(F)(F)F)cc1 (stereo not given)
active: [1] -70.4% | [2] 0.935% | [3] -75% | [4] -94.8% | [5] -88.6% | [6] -38.6% | [7] -98.8% | [8] -92.4% | [9] -73% | [10] -67.5%

COc1cc2nc(SCc3ccccc3)n(-c3ccc(Cl)cc3)c(=O)c2cc1OC
active: [1] -10% | [2] 2.35% | [3] -40.8% | [4] -6.51% | [5] -38.8% | [6] -12.9% | [7] -59.9% | [8] -83.6%
inactive: [9] 38.3% | [10] 20.1%

CCCCSc1nc(NCCc2c[nH]c3ccccc23)c(C#N)c(-c2ccc(F)cc2)n1
inactive: [1] 66.4% | [2] 22.2% | [3] 90.9% | [4] 52.2% | [5] 65.2% | [6] 54.9% | [7] 62.1% | [8] 65.2% | [9] 97.9% | [10] 65.9%

C=C1CC[C@@H]2[C@]3(C)COC(c4ccccc4)O[C@@H]3CC[C@@]2(C)[C@@H]1C/C=C1/C(=O)OCC1OC(C)=O (stereo not given in full)
active: [2] -39.6% | [3] -54.8% | [4] -83.1% | [5] -87.7% | [7] -4.5% | [8] -100% | [9] -49.6% | [10] -86.9%
inactive: [1] 22.5% | [6] 35.1%

COc1ccc(-c2nc(SC(C)C)nc(NCCc3c[nH]c4ccccc34)c2C#N)cc1
inactive: [1] 54% | [2] 14.5% | [3] 78.8% | [4] 26.6% | [6] 49.8% | [7] 33.6% | [8] 42.7% | [9] 82.5% | [10] 55.7%
active: [5] -20.3%

COc1ccc(NC(=O)Nc2ccc(OCc3ccc(F)cc3)cc2)cc1
inactive: [1] 88.5% | [2] 82.6% | [3] 62.3% | [4] 53.5% | [5] 35% | [6] 61.3% | [7] 102% | [9] 85.9% | [10] 77%
active: [8] 0.894%
